Bioassay records as filed in PubChem BioAssay.
Pf growth 96h: P. falciparum growth inhibition at 96 hours; P. falciparum luciferase reporter growth, 96 h; Potency, µM (highest dose often 28.7 µM), for the others: top-dose activity change, negative = inhibition, usual class: inhibitors; hit rate 6.9% among 320,000; AID 504834; note: potency is the fitted concentration of half-maximal effect
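Compounds incubated with erythrocytes infected by luciferase-expressing P. falciparum (2% hematocrit, 0.05% parasitemia final) for 96 hours, 37 C in 5% CO2. Growth inhibition scored as decreased luciferase luminescence.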
Pf growth 48h: inhibits P. falciparum growth in the first generation, 48 h | P. falciparum luciferase growth in erythrocytes, 48 h | Potency, µM (doses to about 28.7 µM), without a hit: at the highest dose activity change, negative = inhibition, actives largely listed as inhibitors | AID 504832 | hit rate 5.9% among 310,000; note: potency is the fitted concentration of half-maximal effect
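Compounds are pin-transferred into medium, infected erythrocytes (2% hematocrit, 0.1% parasitemia final) are added, and plates sit one parasite generation at 37 C in 5% CO2. Detection reagent is then added and luminescence measured.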
Sm TGR inh: S. mansoni TGR enzyme inhibition; purified TGR, DTNB reduction, TNB absorbance 405 nm; Q962Y6; hit rate 3% among 360,000; Potency, µM (doses to about 114 µM), for inactives: at the top dose activity change, negative = inhibition, most hits filed as inhibitors; note: potency is the fitted concentration of half-maximal effect; nearly all actives have a fitted effect of over 60% in size
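Kinetic colorimetric format: TGR-catalysed, NADPH-driven DTNB reduction monitored via TNB absorbance. Enzyme dispensed at 20 nM; compound exposure 15 min at room temperature before reaction start.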
FBPA Giardia inh: blocks Giardia fructose-bisphosphate aldolase activity | A8B2U2 | purified Giardia FBPA | Potency, µM (titrated, usually from 59.6 µM), for the others: at the highest dose activity, negative = inhibition, hits mostly inhibitors | hit rate 0.71% among 290,000; note: potency is the fitted concentration of half-maximal effect; nearly all actives have a fitted effect of over 55% in size
Target sequence (A8B2U2 whole entry, looked up): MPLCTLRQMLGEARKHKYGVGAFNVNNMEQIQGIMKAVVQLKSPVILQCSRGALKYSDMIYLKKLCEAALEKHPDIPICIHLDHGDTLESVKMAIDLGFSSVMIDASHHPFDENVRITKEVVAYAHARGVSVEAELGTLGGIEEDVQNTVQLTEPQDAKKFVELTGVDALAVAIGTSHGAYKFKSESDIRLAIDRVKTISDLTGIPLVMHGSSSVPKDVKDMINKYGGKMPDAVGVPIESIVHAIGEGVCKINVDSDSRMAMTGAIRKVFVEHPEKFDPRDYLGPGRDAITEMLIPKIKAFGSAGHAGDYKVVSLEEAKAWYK
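Giardia FBPA (40 nM reagent) was preincubated 10 min at RT with compound (up to 57.5 uM final), then substrate plus GAPDH/TPI/NAD/arsenate coupling system with diaphorase/resazurin was added; resorufin fluorescence (525/598 nm) was read after 20 min.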
HCMV inh: blocks human cytomegalovirus replication; HFF cells, HCMV-luciferase reporter, 72 h; hits give low values; hit rate 4.5% among 410,000; activity change, negative = inhibition, % at 57.5 µM; in the data active = activity change below about -60%; inconclusive = no clear call, values can overlap the other calls; inactive = above about -39%
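Two-dose cell screen: HFF monolayers treated with compounds and infected with luciferase-expressing HCMV at 1 PFU/cell, 72 h at 37C, then lysed for luciferase measurement.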
Starred values were filed as active, the others as inactive; ? = inconclusive; . = not tested or not shown; [ ] = remark or other dose. This is a sample that favours compounds with a hit; in the whole collection about 14% have one here. Unless noted, calls come from the whole dose curve; as a rule, active = well fitted curve in the direction sought with a large enough effect; inconclusive = small, poorly fitted or top-dose-only effect, or another doubt; inactive = no such curve, though single readings can be large; an effect the other way counts as inactive or inconclusive. % is set by controls: 0 for no effect and ±100 for the full control effect.

SMILES	Pf growth 96h	Pf growth 48h	Sm TGR inh	FBPA Giardia inh	HCMV inh
CC(C)c1ccc(OCc2ccc(C(=O)N(C)C)o2)cc1	37%	1%[0.00184 µM]	-14%	-3%	55
CC(C)=CCN1CCN(Cc2cnc(-c3ccccc3)s2)CC1CCO (centres undefined)	-15%	?	6%	5%	?
O=C1/C(=C/c2cccc(Cl)c2)SC(=S)N1CCC(=O)N1CCCCC1CCO (centres undefined)	?	?	0%	.	-82*
O=C(CSc1nnc(Cc2ccccc2)o1)Nc1ccc(N2CCOCC2)cc1	.	.	.	.	-39
COc1cc2c(cc1OC)CN(C(=O)CSC1=NCCS1)CC2	.	.	.	.	-69*
O=C(O)c1ccc(OCc2ccc(C(=O)O)o2)cc1	104%	12%	-10%	-1%	30
O=C(COC(=O)c1cnccn1)Nc1ccc(Cl)cn1	5%	25%	-35%	.	-16
C=CCN(CC=C)c1cnn(-c2nc3ccccc3[nH]2)c(=O)c1Cl	.	-22%	-7%	-5%	53
CCN1C(=O)/C(=C\c2ccc([N+](=O)[O-])s2)C(=O)NC1=S	?	-6%	2.8µM*	11µM*	.
C(/C=C/c1ccccc1)=N/N1CCN(c2ccccc2)CC1	88%	102%	8%	4%	-101*
CC(=O)N1CCN(C(=S)Nc2ccc(SC(F)F)cc2)CC1	6%	2%	2%	-5%	-76*
COc1cccc(/C(O)=C2/C(=O)C(=O)N(CCN3CCOCC3)C2c2cccnc2)c1 (centres undefined)	.	?	22µM*	-5%	-21
CN(Cc1ccco1)Cc1ccc(O)c2ncccc12	10µM*	?	0.71µM*	.	.
Cc1ccc(S(=O)(=O)N2CCCN(Cc3nc4ccccc4c(=O)[nH]3)CC2)cc1	-14%	?	45µM*	.	1
Cc1cc(CNC(=O)CC2C(=O)NCCN2Cc2ccc(-c3ccccc3)cc2)nn1C (centres undefined)	9.3µM*	-13%	-26%[57.1 µM]	-26%	4
O=C(NC1CCCC1)C(c1ccncc1)N(C(=O)c1csnn1)c1ccccc1 (centres undefined)	5.9µM*	17%	-5%	0%	8
OC[C@H]1O[C@@H](n2cnc3c(NCc4ccccc4)ncnc32)[C@H](O)[C@@H]1O	.	.	.	-1%	.
CCCCC1=CC2=CC(=O)C(C)(OC(=O)CC)C(=O)C2=CN1CCc1ccc(Br)cc1 (centres undefined)	?	9.3µM*	-18%	?	-24
COc1ccc(NC(=O)CCSc2nc(-c3ccco3)cc(C(F)(F)F)n2)cc1OC	.	.	-7%	.	-15
O=S(=O)(c1ccc(Cl)cc1)N1CCN(CCc2ccncc2)CC1	-18%	6%	6%	3%	?
CCCCCCCOC(=O)C[N+](C)(C)CCOC1CC2CCC1(C)C2(C)C (centres undefined)	13µM*	1.9µM*	-3%	6%	-73*
CC1CCN(C(=O)COC(=O)c2c[nH]c3ccccc23)CC1	104%	64%	-1%	.	41
CN(C)c1nc2c(N)ncnc2n1C1OC(CO)C(O)C1O (centres undefined)	.	.	.	.	-20
Fc1ccc2c(c1)/C(=N/Nc1ccccn1)CCS2	-20%	?	-5%	-9%	0
CCC(=O)Nc1nnc(SCC(=O)Nc2cccc(Cl)c2)s1	4%	19%	-34%	.	-21
c1ccc(C(NCc2cccnc2)(c2ccccc2)c2ccccc2)cc1	.	.	.	5%	.
COc1ccc(CCNC(=O)COC(=O)c2sc(C)nc2C)cc1	-8%	-13%	-23%	.	3
COc1ccc(-n2c(C)cc(C(=O)CCl)c2C)cc1	?	-12%	4µM*	1%	-90*
CC(=O)N1CCC(C(=O)Nc2ccc(S(=O)(=O)NCCc3ccccc3)cc2)CC1	?	57%	-13%	19%	26
COC(=O)[C@@]12CCCCN1[C@H](c1ccc(-c3ccc(OC)cc3)cc1)[C@@H]1C(=O)N(C)C(=O)[C@@H]12	-8%	?	-4%	.	3
